The compounds below were run on ULK2. Conditions: Compound Concentration (nM):1000.
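Note: KINOMEscan scanMAX binding as percent activity remaining versus control; lower means stronger binding.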

SMILES | Percent Control [%]
COc1cc2ncnc(Nc3ccc4c(cnn4Cc4ccccc4)c3)c2cc1OC.Cl [GW282449A] | 100
Cl.c1ccc(Cc2nc3ccc(Nc4ncnc5ccccc45)cc3[nH]2)cc1 [GR269666A] | 100
NS(=O)(=O)c1ccc(N/N=C2\C(=O)Nc3ccc(-c4cnco4)cc32)cc1 [GW276655] | 82
COc1ccc2[nH]c3c4[nH]c5ccc(OC)cc5c4c4c(c3c2c1)C(=O)NC4=O [GW296115X] | 87
CCc1ccc(Oc2nccc(-c3c(-c4ccc(F)cc4)ncn3C3CCNCC3)n2)cc1 [SB-242719] | 77
CC1=C(C(=O)Nc2ccc3[nH]ncc3c2)C(c2ccc3ccccc3c2)CC(=O)N1 (stereo not drawn) [GSK270822A] | 79
NS(=O)(=O)c1ccc(Nc2ncc(-c3ccccc3)o2)cc1 [GW572399X] | 91
C/C(Nc1ccc(S(N)(=O)=O)cc1)=C1/C(=O)Nc2ccccc21 [GW335962X] | 52

Each compound was assayed on ULK3. Conditions: Compound Concentration (nM):1000.

SMILES | Percent Control [%]
COc1cc(N2CCN(C(C)C)CC2)ccc1Nc1nc(Nc2ccc(F)cc2C(=O)NC[C@@H](O)CO)c2cc[nH]c2n1 [GSK1392956A] | 100
Nc1ncnc2occ(-c3ccc(NC(=O)Nc4cc(C(F)(F)F)ccc4F)cc3)c12 [GW770249X] | 100
NS(=O)(=O)c1ccc(N/N=C2\C(=O)Nc3ccc(C(=O)NCc4ccncc4)cc32)cc1 [GW300657X] | 31
COc1cccc(-c2c[nH]c3c(N/N=C/c4ccncc4)ncnc23)c1 [GW814408X] | 68
COc1ccc2c(-c3ccnc(Nc4cccc(OC(F)(F)F)c4)n3)cnn2n1 [GW810372X] | 100
CCS(=O)(=O)c1ccc(OC)c(Nc2ncc(-c3cccc(OC)c3)o2)c1 [GW580509X] | 99
Cl.O=C(Nc1ccc(Oc2ccc3[nH]c(NC(=O)c4ccco4)nc3c2)cc1)Nc1cc(C(F)(F)F)ccc1F [GW683134A] | 62
CCn1c(-c2nonc2N)nc2c(C#CC(C)(C)O)nc(OCCNC)cc21.Cl [GSK949675] | 94
COc1cccc(-n2ncc3c(N/N=C/c4ccncc4)ncnc32)c1 [GW784752X] | 100
COc1ccccc1-c1cc(/C=C2\C(=O)Nc3ncc(Br)cc32)cc(Br)c1O [GW442130X] | 78
Cl.O=C(O[C@H]1CN[C@H](C#Cc2cc3ncnc(Nc4ccc5c(cnn5Cc5ccccc5)c4)c3s2)C1)N1CCOCC1 [GSK200398A] | 91
COc1cc2ncn(-c3cc(O[C@H](C)c4ccccc4Cl)c(C(N)=O)s3)c2cc1OC [GSK237701A] | 100
Cl.O=C(Nc1ccc(Oc2ccc3[nH]c(NC(=O)c4ccccc4)nc3c2)cc1)Nc1cc(C(F)(F)F)ccc1F [GW709042A] | 100
NS(=O)(=O)c1ccc(N/N=C2\C(=O)Nc3ccc(C(=O)NCCc4c[nH]cn4)cc32)cc1 [GW300660X] | 65
CN1CCN(C(=O)c2ccc(NC(=O)Nc3ccc(N(C)c4ccnc(Nc5ccc(CS(C)(=O)=O)cc5)n4)cc3)cc2)CC1.Cl [GW830263A] | 7.6
CN(C)CCNC(=O)Nc1ccc(N(C)c2ccnc(Nc3ccc(CS(C)(=O)=O)cc3)n2)cc1.Cl [GW830900A] | 80
COc1cc(C)c(N(C)C(=O)CN(C)C)cc1Nc1nc(Nc2cccc(F)c2C(N)=O)c2cc[nH]c2n1 [GSK2219385] | 100
CCS(=O)(=O)c1ccc(OC)c(Nc2ncc(-c3cccc(F)c3)o2)c1 [GW621970X] | 100
Cc1cc(O)cc(C)c1/C=C/c1cncc(C(N)=O)c1 [GW435821X] | 98
COc1ccc(COc2ccc(Cc3cnc(N)nc3N)cc2OC)cc1 [GW632580X] | 96
COc1cc(/C=N/Nc2ncnc3[nH]ncc23)ccc1O [GW578748X] | 6.1
NS(=O)(=O)c1ccc(N/N=C2\C(=O)Nc3ccc(Cl)cc32)cc1 [GW280670X] | 100
CN(C)c1cc2c(Nc3ccc4c(cnn4Cc4ccccc4)c3)ncnc2cn1 [GW282974X] | 91
COc1cc(C=NNc2ncnc3c2cnn3-c2ccccc2)ccc1O [GW513184X] | 67
CC(C)COC(=O)c1ccc2c(c1)/C(=C/Nc1ccc(S(N)(=O)=O)cc1)C(=O)N2 [GW416981X] | 13

— paper PMC7826789 (International Journal of Molecular Sciences, 2021)
